Bioassay records deposited in PubChem BioAssay by National Center for Advancing Translational Sciences (NCATS).
MCF10A rereplic: A quantitative high throughput screen for small molecules that induce DNA re-replication in MCF 10a normal breast cells | MCF 10A DNA re-replication, Hoechst nuclear intensity, 48 h | AID 624296, 2012 | Potency, µM (titrated, usually from 46.1 µM), for inactives: at the top dose activity, positive = re-replication, hits mostly activators | 350,000 tested, 2.9% active; note: % of control where 0% means no effect; nearly all actives have a fitted effect of over 50% in size
KB-V1 cytotox: qHTS assay for MDR1-selective chemotherapeutics: Primary screen using the drug-selected MDR subline cells KB-V1. KB-V1 MDR cells viability, CellTiter-Glo, 72 h. Potency, µM (highest dose often 46.1 µM), usual class: cytotoxic. 400,000 tested, 3.4% active. AID 1347076, 2019; note: % is set by controls: 0 for no effect and ±100 for the full control effect; nearly all actives have a fitted effect of over 60% in size
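Cytotoxicity via CellTiter-Glo luminescence after 72 h compound exposure at 37 degrees C. Cells: drug-selected KB-V1 line, DMEM phenol-red free plus 10% FBS. Compounds tested at multiple concentrations; normalized data fitted to concentration-effect curves.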
SW480 rerep: A quantitative high throughput screen for small molecules that induce DNA re-replication in SW480 colon adenocarcinoma cells. Potency, µM (series often up to 46.1 µM), without a hit: at the highest dose re-replication activation, most hits filed as activators. 340,000 tested, 1.8% active. SW480 DNA re-replication, Hoechst DNA content imaging, 48 h. AID 624297, 2012; note: % of control where 0% means no effect; nearly all actives have a fitted effect of over 55% in size
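Compounds, transferred as 23 nL by pin tool, were incubated with cells for 48 hr; DNA content per nucleus was then quantified by Hoechst staining and fluorescence plate imaging.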
KB-3-1 cytotox: qHTS assay for MDR1-selective chemotherapeutics: Primary screen using the parental adenocarcinoma cell KB-3-1 | KB-3-1 viability, CellTiter-Glo ATP luminescence, 72 h | Potency, µM (doses to about 46.1 µM), usual class: cytotoxic | 400,000 tested, 1.4% active | AID 1347075, 2019; note: % is set by controls: 0 for no effect and ±100 for the full control effect; nearly all actives have a fitted effect of over 60% in size
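72 h, 37 °C compound treatment of KB-3-1 parental cells; CellTiter-Glo added, 10 min, luminescence read. Data corrected against DMSO-only plates and normalized before curve fitting.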
HT1080-NT tox: qHTS for induction of synthetic lethality in tumor cells producing 2HG: qHTS for the HT-1080-NT fibrosarcoma cell line | Potency, µM (titrated, usually from 46.1 µM), for the others: at the top dose activity, negative = less viability, actives largely listed as cytotoxic | HT-1080-NT fibrosarcoma viability, CellTiter-Glo ATP luminescence, 48 h | 360,000 tested, 1.6% active | AID 686970, 2013;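 note: NT is the 2HG producing partner of a matched IDH1 knockdown line; 0% = DMSO-treated cells and -100% = media-only wells without cells; nearly all actives have a fitted effect of over 55% in size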
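Viability by CellTiter-Glo luminescence after 48 h compound exposure at 37C of HT-1080-NT cells (750/well, RPMI, 5% FBS). % activity scaled between DMSO wells and medium-only wells, then curve-fitted and categorized by curve class.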
HT1080 IDH1KD tx: qHTS for induction of synthetic lethality in tumor cells producing 2HG: qHTS for the HT-1080-IDH1KD cell line; HT-1080 IDH1 knockdown viability, ATP luminescence, 48 h; Potency, µM (top dose mostly 46.1 µM), without a hit: at the highest dose activity, negative = toxicity, usual class: cytotoxic; 360,000 tested, 2% active; AID 686971, 2013;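 note: 0% = DMSO wells and -100% = cell-free medium wells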
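After a 2 h attachment period, IDH1KD HT-1080 cells took pin-transferred compound for 48 h at 37 °C; ATP-based luminescence after 10 min room-temperature reagent incubation reported viability.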
Starred values were filed as active, the others as inactive; i = inactive; ? = inconclusive; . = no result shown; ! = a repeat was not active. The list is not random: actives were taken first. Their share in the collection is about 7.9%. Calls come from the whole dose curve; as a rule, active = well fitted curve in the direction sought with a large enough effect; inconclusive = small, poorly fitted or top-dose-only effect, or another doubt; inactive = no such curve, though single readings can be large; an effect the other way counts as inactive or inconclusive. Potency is the fitted concentration of half-maximal effect.

SMILES | MCF10A rereplic | KB-V1 cytotox | SW480 rerep | KB-3-1 cytotox | HT1080-NT tox | HT1080 IDH1KD tx
O=C(c1ccc(N2CCCCCC2)c([N+](=O)[O-])c1)N1CCC2(CC1)OCCO2 | 23µM* | ? | 17% | i | 0% | 0%
Nc1c(C(=O)NCCN2CCOCC2)c2nc3ccccc3nc2n1Cc1ccccc1 | 15µM* | ? | 23µM* | i | -6% | -5%
Cc1cc(O)cc2c1O[C@@](C)(CCC[C@@H](C)CCC[C@@H](C)CCCC(C)C)CC2 | 0% | i | ? | i | 10% | 5%
CC12CCC3C(CCC4(O)CC(O)CCC34C=NO)C1(O)CCC2C1=COC(=O)C1 (stereo unspecified) | ? | ? | 1.6µM* | 0.37µM* | 0.82µM* | 0.58µM*
COc1ccc(NC(=O)CN(C)C(=O)CSC(c2ccccc2)c2ccccc2)cc1 | -1% | i | 12% | ? | -9% | -23%
O=C(Cc1ccccc1)OCCN1CCOCC1 | 4% | i | -1% | i | -3% | 2%
C=CCNC(=O)c1c(N)n(Cc2ccco2)c2nc3ccccc3nc12 | 20% | i | 12% | i | ? | ?
Cc1cccc(N=Cc2c(O)n(-c3ccccc3C)c(=O)[nH]c2=O)c1 | ? | i | -3% | i | 9% | 7%
CC/C(=N\Nc1cccc2ccccc12)c1c(O)[nH]c(=O)[nH]c1=O | ? | i | 6% | i | -21% | -16%
Cc1cc2c(C(F)(F)F)cc(=O)oc2c2c1NCCC2 | 1% | i | ? | i | -3% | 26%
CC12Cc3cnoc3C=C1CCC1C2CCC2(C)C1CCC2(C)O (stereo unspecified) | ? | ? | 1% | 6.5µM* | 3% | 2%
CCCN1CCCc2cc(CN)ccc21 | 13µM* | i | ? | i | ? | ?
COc1ccc(NC(=O)CSc2nnc(Cc3cccn3C)n2CCc2ccccc2)c(OC)c1 | ? | 3.3µM* | 2% | i | ? | ?
Brc1nc(-c2ccccc2)nc(-c2ccccc2)c1Br | ? | ? | -7% | i | 1% | -1%
COc1cc(CN=C(C)c2c(O)n(C)c(=O)n(C)c2=O)cc(OC)c1 | 13% | ? | -7% | ? | 1% | -3%
CC(C)(C)c1cc(O)ccc1O | 30µM* | . | ? | . | . | .
CC(C)CC(CN)CC(=O)O (stereo unspecified) | 5% | . | 3% | . | . | .
O=c1ccc2cc(O[C@@H]3O[C@@H](CO)[C@H](O)[C@@H](O)[C@@H]3O)c(O)cc2o1 | 18µM* | i | ? | i | 8% | 0%
CNCCCc1ccccc1 | ? | i | 5% | 23µM* | -7% | -14%
c1cc2c(cc1CCNC1C3CC4CC(C3)CC1C4)OCO2 (stereo unspecified) | 9% | 21µM* | -5% | i | 0% | 1%
Nc1c(C(=O)NCCc2ccccc2)c2nc3ccccc3nc2n1CCN1CCOCC1 | 1% | 23µM* | 8% | i | 18µM* | ?
CC(C)C(NC(=O)C(C(C)C)N(C)C)C(=O)N(C)C(C(=O)N1CCCC1C(=O)N1CCCC1C(=O)NCc1ccccc1)C(C)C (stereo unspecified) | ? | 21µM* | ? | ? | 0.21µM* | ?
Cc1cccc(-n2c(O)c(/C=C3/C(c4ccccc4)=Nc4ccccc43)c(=O)[nH]c2=O)c1 | 3.7µM* | ? | 3.7µM* | 5.2µM* | 16µM* | 5.8µM*
Cc1c2ccncc2c(C)c2c1[nH]c1ccccc12 | 5.8µM* | 9.2µM* | 7.3µM* | ? | 10µM* | 3.7µM*
Cc1cc2c(C(C)C)c(O)c(O)c(C=O)c2c(O)c1-c1c(C)cc2c(C(C)C)c(O)c(O)c(C=O)c2c1O | ? | ? | 13µM*! | 1.5µM* | . | .
SMILES | MCF10A rereplic | KB-V1 cytotox | SW480 rerep | KB-3-1 cytotox | HT1080-NT tox | HT1080 IDH1KD tx
Cc1ccc(-c2cc(-c3ccc(C)cc3)[n+](C)o2)cc1 | -48% | i | -697% | 2.9µM* | -18% | ?
O=c1cc(C(F)(F)F)c2cc3c4c(c2o1)CCCN4CCC3 | 10µM* | i | ? | i | -28% | -23%
CC(C)N1CC=C(c2c[nH]c3ccccc23)CC1 | 41% | i | 12% | 2.1µM* | -16% | -20%
CCOC(=O)C1(CCCc2ccccc2)CCN(C2CCCC2)CC1 | ? | i | 16µM* | ? | -18% | -27%
CC[C@]1(C(=O)OC)[C@H]2C(=O)N(Cc3ccccc3)C(=O)[C@H]2[C@H]2CN=C(SCc3ccc(C(=O)OC)cc3)N21 | -2% | i | ? | ? | 4% | -1%
CCOC(=O)[C@]12Cc3cc(OC)c(OC)cc3[C@H]1N(Cc1ccccc1)C(=O)c1ccccc12 | 11% | ? | -4% | i | 0% | -3%
COc1ccc2[nH]cc(CCN(C)C)c2c1 | 1% | i | -32% | i | 1% | 0%
CCC(=NCCO)c1c(O)n(C2CCCCC2)c(=O)[nH]c1=O | 1% | i | 1% | i | 7% | 4%
Cc1cccnc1 | 18% | i | -56% | i | 25% | 2%
N=C(N)c1c(O)n(C2CCCCC2)c(=O)n(C2CCCCC2)c1=O | ? | i | ? | 21µM* | 16µM* | 21µM*
COc1ccc(NC(=O)c2cccn(Cc3ccc(Cl)cc3)c2=O)c(OC)c1 | . | ? | . | i | . | .
O=C(O)COc1ccc(Br)cc1C(c1c(C(=O)O)[nH]c2ccccc12)c1c(C(=O)O)[nH]c2ccccc12 | ? | i | -32% | i | -6% | -12%
